How the values were obtained:
Assay in all cases: thermal shift delta Tm vs DMSO control; higher = stronger stabilization (binding)
Settings in all cases: 12.5 µM; protein concentration 2 µM
[1] = system: LOC_OS02G45750-cb003
Outline: (§1)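 Purified, E. coli-expressed rice kinase domain constructs were tested by differential scanning fluorimetry in 96-well plates: 19.5 μl of 2 μM kinase in 100 mM potassium phosphate pH 7.5, 150 mM NaCl, 10% glycerol, 5 × SYPRO Orange, plus compound in DMSO. Fluorescence was read from 25°C to 95°C at 0.05°C/s. Melting temperatures came from Boltzmann fits, and the shift is the triplicate mean relative to protein with DMSO alone.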

[2] = system: LOC_OS02G54510-cb004
Outline: as §1

[3] = system: LOC_OS03G04050-cb001
Outline: as §1

[4] = system: LOC_OS03G12390-cb001
Outline: as §1

[5] = system: LOC_OS03G27990-cb004
Outline: as §1

[6] = system: LOC_OS03G50450-cb001
Outline: as §1

[7] = system: LOC_OS03G50810-cb003
Outline: as §1

[8] = system: LOC_OS04G35114-cb001
Outline: as §1

[9] = system: T1, LOC_OS04G38480-cb003
T1 sequence (whole entry): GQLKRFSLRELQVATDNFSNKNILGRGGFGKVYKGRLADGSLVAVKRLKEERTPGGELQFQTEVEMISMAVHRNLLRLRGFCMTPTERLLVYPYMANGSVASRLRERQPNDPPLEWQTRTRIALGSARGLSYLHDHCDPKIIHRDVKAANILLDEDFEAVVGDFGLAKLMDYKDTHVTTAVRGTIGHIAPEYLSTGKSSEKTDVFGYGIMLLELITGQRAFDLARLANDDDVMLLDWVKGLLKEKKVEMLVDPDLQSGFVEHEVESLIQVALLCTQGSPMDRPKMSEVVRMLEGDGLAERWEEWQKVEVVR
Outline: as §1

[10] = system: T2, LOC_OS04G41100-cb001
T2 sequence (whole entry): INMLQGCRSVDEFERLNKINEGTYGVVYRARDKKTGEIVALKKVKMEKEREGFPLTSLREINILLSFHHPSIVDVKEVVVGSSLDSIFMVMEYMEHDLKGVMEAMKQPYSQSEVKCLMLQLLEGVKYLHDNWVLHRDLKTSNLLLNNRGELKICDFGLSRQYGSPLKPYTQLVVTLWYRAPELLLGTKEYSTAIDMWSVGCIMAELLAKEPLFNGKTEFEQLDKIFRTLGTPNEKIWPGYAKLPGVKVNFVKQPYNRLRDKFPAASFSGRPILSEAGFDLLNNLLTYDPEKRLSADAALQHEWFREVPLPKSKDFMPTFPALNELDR
Outline: as §1

[11] = system: LOC_OS04G57630-cb004
Outline: as §1

[12] = system: LOC_OS05G07850-cb002
Outline: as §1

[13] = system: LOC_OS05G16824-cb004
Outline: as §1

[14] = system: LOC_OS05G28520-cb001
Outline: as §1

[15] = system: LOC_OS05G30820-cb001
Outline: as §1

[16] = system: LOC_OS05G43570-cb004
Outline: as §1

[17] = system: LOC_OS06G16330-cb003
Chain of LOC_OS06G16330-cb003 (as listed by the source): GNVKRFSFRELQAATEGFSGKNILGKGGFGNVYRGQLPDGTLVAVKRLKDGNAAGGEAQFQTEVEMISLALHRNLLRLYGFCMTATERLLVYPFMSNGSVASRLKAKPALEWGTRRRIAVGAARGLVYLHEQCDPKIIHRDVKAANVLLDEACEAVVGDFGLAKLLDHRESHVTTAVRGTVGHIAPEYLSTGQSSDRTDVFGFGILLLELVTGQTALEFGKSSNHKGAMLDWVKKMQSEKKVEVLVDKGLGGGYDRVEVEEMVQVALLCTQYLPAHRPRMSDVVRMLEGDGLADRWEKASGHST
Outline: as §1

[18] = system: T3, LOC_OS06G22820-cb001
T3 sequence (whole entry): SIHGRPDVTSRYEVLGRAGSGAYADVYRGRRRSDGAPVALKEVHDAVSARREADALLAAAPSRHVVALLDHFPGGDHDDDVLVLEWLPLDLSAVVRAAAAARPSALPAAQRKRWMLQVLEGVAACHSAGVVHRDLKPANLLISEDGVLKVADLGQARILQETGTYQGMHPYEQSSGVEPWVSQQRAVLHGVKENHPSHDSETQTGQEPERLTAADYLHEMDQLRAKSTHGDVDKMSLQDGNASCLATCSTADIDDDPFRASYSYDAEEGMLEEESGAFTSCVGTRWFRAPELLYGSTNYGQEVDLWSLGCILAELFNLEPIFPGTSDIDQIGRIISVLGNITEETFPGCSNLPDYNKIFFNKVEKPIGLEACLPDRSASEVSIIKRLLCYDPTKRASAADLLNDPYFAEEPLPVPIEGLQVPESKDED
Outline: as §1

[19] = system: LOC_OS07G06570-cb004
Outline: as §1

[20] = system: LOC_OS07G07230-cb001
Outline: as §1

| Compound | thermal shift delta Tm [1] [°C] | thermal shift delta Tm [2] [°C] | thermal shift delta Tm [3] [°C] | thermal shift delta Tm [4] [°C] | thermal shift delta Tm [5] [°C] | thermal shift delta Tm [6] [°C] | thermal shift delta Tm [7] [°C] | thermal shift delta Tm [8] [°C] | thermal shift delta Tm [9] [°C] | thermal shift delta Tm [10] [°C] | thermal shift delta Tm [11] [°C] | thermal shift delta Tm [12] [°C] | thermal shift delta Tm [13] [°C] | thermal shift delta Tm [14] [°C] | thermal shift delta Tm [15] [°C] | thermal shift delta Tm [16] [°C] | thermal shift delta Tm [17] [°C] | thermal shift delta Tm [18] [°C] | thermal shift delta Tm [19] [°C] | thermal shift delta Tm [20] [°C] |
| --- | --- | --- | --- | --- | --- | --- | --- | --- | --- | --- | --- | --- | --- | --- | --- | --- | --- | --- | --- | --- |
| C[C@@H]1COCCN1c1cc(=O)n2c(n1)N(Cc1cncc(Cl)c1)[C@H](C(F)(F)F)CC2 | 0.59 | 0.31 | 0.37 | 0.19 | 0.22 | 0.04 | 0.46 | 0.41 | 1.55 | 0.39 | 0.52 | -0.08 | -0.52 | 1.37 | 0.35 | 0.36 | -0.04 | 0.75 | 1.02 | -0.12 |
| N#Cc1cccc(-c2c[nH]c3ncnc(N4CCOCC4)c23)c1 | 3.36 | 0.44 | 0.26 | 3.14 | 0.37 | -0.1 | 2.96 | 5.02 | 1.08 | 0.06 | 0.05 | 12.3 | 1 | 0.3 | 0.46 | 0.26 | 3.82 | 0.53 | 0.63 | 0.58 |
| CCNc1nc(Nc2cc(F)c(C(=O)N3CCOCC3)cc2OC)ncc1C(F)(F)F | 1.06 | 0.23 | 0.41 | 0.25 | 0.28 | 0.95 | 0.82 | 1.17 | 1.15 | 0.43 | 0 | 3.03 | 1.21 | 0.71 | 0.46 | 0.26 | 0.76 | 0.28 | 0.96 | -0.16 |

— the supplement of paper PMC9694430
